Calls of active or inactive are those of the source.
Assays:
[1] = system: Plasmodium falciparum Sir2 (PF13_0152, Sir2A); assay: Plasmodium falciparum Sir2A binding compounds – biochemical, small-molecule microarray, 635 nm fluorescence, primary screen (AID 1098); details: fluorescence 635 nm, higher = more signal;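 note: score merges spot fluorescence intensity with its signal-to-noise ratio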
[2] = probe aDKK1 binding to arrayed compounds – biochemical, biotinylated probe, 635/667 nm fluorescence, primary screen (AID 1099); details: small-molecule microarray, higher = more signal;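 note: score merges 667nm spot fluorescence with signal to noise across triplicate slides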
[3] = probe aCHRDL2 binding to arrayed compounds – biochemical, biotinylated probe, 635/667 nm fluorescence, primary screen (AID 1100); details: small-molecule microarray, higher = more signal
[4] = change in splice reporter luminescence, either direction, cell-based, HEK293, spliceosome inhibition project, primary screen (AID 1101); details: HEK293 splicing luciferase reporter, 24 h, higher = more signal, called active from +8 up or from −8 down;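 note: HEK293 cells carrying a splicing-competent luciferase reporter gene; test concentration not given here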
[5] = biological target: Fibroblast growth factor 10 (Homo sapiens) (UniProt O15520); assay: compounds binding fibroblast growth factor 10 – biochemical, small-molecule microarray, 635 nm fluorescence, primary screen (AID 1102); details: FGF10 binding, fluorescence 635 nm, higher = more signal
[6] = system: glycogen synthase kinase-3 (GSK3A per assay name; protocol says GSK3B); assay: compounds binding glycogen synthase kinase-3 – biochemical, small-molecule microarray, 635 nm fluorescence, GSK3A, primary screen (AID 1103); details: fluorescence 635 nm, higher = more signal; note: the record names both GSK3A and GSK3B
[7] = biological target: Epidermal growth factor receptor (Homo sapiens) (UniProt P00533); assay: compounds binding epidermal growth factor receptor – biochemical, small-molecule microarray, 635 nm fluorescence, primary screen (AID 1104); details: EGFR binding, higher = more signal;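 note: score merges 667 nm emission intensity with spot signal to noise over triplicate slides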
[8] = biological target: Follistatin-related protein 3 (Homo sapiens) (UniProt O95633); assay: compounds binding follistatin-related protein 3 – biochemical, small-molecule microarray, 635 nm fluorescence, primary screen (AID 1105); details: FSTL3 binding, higher = more signal;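 note: score merges emission near 667 nm and signal to noise per printed spot across three slides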
[9] = biological target: Dickkopf-related protein 1 (Homo sapiens) (UniProt O94907); assay: small molecules binding DKK1 protein – biochemical, small-molecule microarray, 635 nm fluorescence scan, primary screen (AID 1106); details: higher = more signal;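 note: score merges emission near 667 nm with signal to noise over three replicate slides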
[10] = system: Inhibin beta A chain (activin A); assay: small molecules binding activin A – biochemical, small-molecule microarray, 635 nm fluorescence scan, primary screen (AID 1107); details: INHBA, higher = more signal;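 note: mouse activin A protein probed at 4.33 µg/mL on printed slides; score merges bound-protein fluorescence near 667 nm with spot signal-to-noise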
[11] = system: Human papillomavirus type 1a protein E7 (residues 44-93); assay: small molecules binding HPV E7 44-93 – biochemical, small-molecule microarray, residues 44-93, 635 nm fluorescence, primary screen (AID 1108); details: fluorescence 635 nm, higher = more signal;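 note: E7 fragment applied at 1 µg/mL in TBST for 1 h at 4 C; score combines spot fluorescence with its signal to noise ratio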
[12] = hepatitis C replication reporter changes, two-sided – Huh7 cells, luciferase reporter, HCV replication inhibitor project, primary screen (AID 1109); details: Huh7 HCV replicon luciferase reporter, 48 h; higher = more signal;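 note: huh7 hepatoma cells harbouring a luciferase neomycin HCV replicon reporter; luciferase luminescence as measure of HCV replicon replication; test concentration not given here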
[13] = biological target: Left-right determination factor 2 (Homo sapiens) (UniProt O00292); assay: small molecules binding LEFTY2 protein – biochemical, small-molecule microarray, 635 nm fluorescence scan, primary screen (AID 1110); details: higher = more signal
[14] = biological target: Calmodulin-1 (Homo sapiens) (UniProt P0DP23); assay: small molecules binding calmodulin-1 with EGTA – biochemical, small-molecule microarray, Cy5-labelled CALM1, profiling panel (AID 1111); details: Cy5-CALM1 binding fluorescence, higher = more signal;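 note: labelled calmodulin applied in Tris saline Tween buffer holding calcium plus EGTA and DTT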
[15] = biological target: Calmodulin-1 (Homo sapiens) (UniProt P0DP23); assay: small molecules binding Ca-loaded calmodulin-1 – biochemical, small-molecule microarray, Cy5-labelled CALM1, plus calcium, artefact control for SMM control-protein annotation, profiling panel (AID 1112); details: Cy5-CALM1 binding fluorescence, higher = more signal;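 note: score merges spot fluorescence with signal to noise from triplicate slides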
[16] = probe aWnt5a binding to arrayed compounds – biochemical, biotinylated probe, 635/667 nm fluorescence, primary screen (AID 1113); details: small-molecule microarray, higher = more signal;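 note: score merges 667 nm fluorescence intensity with signal-to-noise per printed feature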
[17] = probe aShh binding to arrayed compounds – biochemical, biotinylated probe, 635/667 nm fluorescence, primary screen (AID 1114); details: small-molecule microarray, higher = more signal;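 note: probe is biotin-labelled aShh protein from a stem cell growth factor screen; measures binding of labelled protein to compounds printed on the slide; score merges feature fluorescence at 667 nm with signal-to-noise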
[18] = probe aNog binding to arrayed compounds – biochemical, biotinylated probe, 635/667 nm fluorescence, primary screen (AID 1115); details: small-molecule microarray, higher = more signal;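 note: probe is biotinylated aNog protein used at 0.15 µg/mL for 1 h at 4 C; z-score combines 667 nm fluorescence of each spot with its signal to noise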
[19] = biological target: Torsin-1A-interacting protein 1 (Homo sapiens) (UniProt Q5JTV8); assay: compound microarray binding of lysate hLAP1 – cell lysate, small-molecule microarray, COS7 lysate, 635/667 nm fluorescence, primary screen (AID 1116); details: 635 nm fluorescence, higher = more signal
[20] = biological target: Alpha-bungarotoxin (Bungarus multicinctus) (UniProt P60615); assay: compounds binding labelled alpha-BTX control protein – biochemical, small-molecule microarray, Alexa647 label, 635/667 nm fluorescence, artefact control for SMM control protein annotation, profiling panel (AID 1117); details: alpha-BTX-A647 binding fluorescence, higher = more signal
Sequence of Alpha-bungarotoxin (Bungarus multicinctus) (P60615 whole entry, looked up): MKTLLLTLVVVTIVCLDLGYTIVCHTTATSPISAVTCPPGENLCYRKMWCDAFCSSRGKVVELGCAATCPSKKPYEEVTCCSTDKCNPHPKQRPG

Sequence of Epidermal growth factor receptor (Homo sapiens) (P00533 whole entry, looked up): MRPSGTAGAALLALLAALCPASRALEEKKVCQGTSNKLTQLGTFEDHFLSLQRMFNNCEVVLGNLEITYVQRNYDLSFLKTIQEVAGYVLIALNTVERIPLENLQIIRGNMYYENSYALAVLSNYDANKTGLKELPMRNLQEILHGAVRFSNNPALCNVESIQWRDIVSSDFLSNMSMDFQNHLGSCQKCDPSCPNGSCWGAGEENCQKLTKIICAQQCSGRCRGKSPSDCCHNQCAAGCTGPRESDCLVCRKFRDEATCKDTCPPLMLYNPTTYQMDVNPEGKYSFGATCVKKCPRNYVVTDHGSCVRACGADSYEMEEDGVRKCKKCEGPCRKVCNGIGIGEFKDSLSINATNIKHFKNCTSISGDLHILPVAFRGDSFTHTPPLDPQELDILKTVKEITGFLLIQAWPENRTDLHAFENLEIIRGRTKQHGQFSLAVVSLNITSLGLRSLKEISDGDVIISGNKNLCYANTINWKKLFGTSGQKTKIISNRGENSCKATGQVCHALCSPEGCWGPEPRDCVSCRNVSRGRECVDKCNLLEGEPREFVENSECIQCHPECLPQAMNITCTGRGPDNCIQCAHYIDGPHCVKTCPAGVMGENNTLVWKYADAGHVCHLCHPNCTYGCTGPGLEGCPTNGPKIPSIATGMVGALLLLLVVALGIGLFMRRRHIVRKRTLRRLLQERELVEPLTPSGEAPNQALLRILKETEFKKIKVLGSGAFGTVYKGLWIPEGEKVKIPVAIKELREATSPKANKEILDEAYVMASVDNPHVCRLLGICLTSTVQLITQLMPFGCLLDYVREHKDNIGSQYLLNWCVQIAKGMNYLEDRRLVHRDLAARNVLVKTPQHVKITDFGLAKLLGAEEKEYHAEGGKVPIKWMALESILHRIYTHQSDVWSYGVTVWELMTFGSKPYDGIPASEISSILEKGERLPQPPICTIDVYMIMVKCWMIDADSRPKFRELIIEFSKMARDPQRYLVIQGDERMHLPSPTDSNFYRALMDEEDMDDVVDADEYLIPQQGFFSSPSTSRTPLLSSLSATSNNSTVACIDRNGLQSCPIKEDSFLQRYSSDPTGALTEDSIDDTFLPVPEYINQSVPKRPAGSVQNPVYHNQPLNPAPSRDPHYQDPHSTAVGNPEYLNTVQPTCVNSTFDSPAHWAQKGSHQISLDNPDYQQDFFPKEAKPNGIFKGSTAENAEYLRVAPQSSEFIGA
Sequence of Follistatin-related protein 3 (Homo sapiens) (O95633 whole entry, looked up): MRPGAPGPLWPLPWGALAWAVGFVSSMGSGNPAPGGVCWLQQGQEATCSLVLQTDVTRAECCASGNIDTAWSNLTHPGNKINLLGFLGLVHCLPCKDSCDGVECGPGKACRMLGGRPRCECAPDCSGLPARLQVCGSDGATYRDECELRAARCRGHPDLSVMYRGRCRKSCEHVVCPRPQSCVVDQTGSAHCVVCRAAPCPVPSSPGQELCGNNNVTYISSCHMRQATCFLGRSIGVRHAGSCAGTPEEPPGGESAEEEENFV
Sequence of Dickkopf-related protein 1 (Homo sapiens) (O94907 whole entry, looked up): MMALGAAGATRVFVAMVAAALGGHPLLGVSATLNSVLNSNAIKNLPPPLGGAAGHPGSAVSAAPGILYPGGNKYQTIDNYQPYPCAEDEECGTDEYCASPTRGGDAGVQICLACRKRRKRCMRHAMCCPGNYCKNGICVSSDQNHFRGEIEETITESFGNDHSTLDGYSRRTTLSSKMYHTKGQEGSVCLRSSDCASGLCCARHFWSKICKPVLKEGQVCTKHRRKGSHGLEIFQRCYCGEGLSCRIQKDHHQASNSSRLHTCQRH
Sequence of Torsin-1A-interacting protein 1 (Homo sapiens) (Q5JTV8 whole entry, looked up): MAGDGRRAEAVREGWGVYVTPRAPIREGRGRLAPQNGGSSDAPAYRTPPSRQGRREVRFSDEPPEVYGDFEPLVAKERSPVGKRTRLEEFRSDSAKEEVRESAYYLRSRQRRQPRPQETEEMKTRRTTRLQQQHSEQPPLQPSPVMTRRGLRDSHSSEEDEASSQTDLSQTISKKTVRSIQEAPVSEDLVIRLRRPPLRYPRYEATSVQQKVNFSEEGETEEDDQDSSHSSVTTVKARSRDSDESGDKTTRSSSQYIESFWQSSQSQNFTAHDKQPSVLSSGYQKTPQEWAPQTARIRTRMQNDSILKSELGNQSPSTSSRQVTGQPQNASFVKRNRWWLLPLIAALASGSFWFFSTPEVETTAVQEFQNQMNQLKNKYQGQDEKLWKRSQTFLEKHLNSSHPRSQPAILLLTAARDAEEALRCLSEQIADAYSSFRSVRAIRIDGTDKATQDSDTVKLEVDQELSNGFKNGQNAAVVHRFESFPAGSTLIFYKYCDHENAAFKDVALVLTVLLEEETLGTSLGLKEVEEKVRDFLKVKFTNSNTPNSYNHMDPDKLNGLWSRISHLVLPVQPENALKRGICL
Sequence of Left-right determination factor 2 (Homo sapiens) (O00292 whole entry, looked up): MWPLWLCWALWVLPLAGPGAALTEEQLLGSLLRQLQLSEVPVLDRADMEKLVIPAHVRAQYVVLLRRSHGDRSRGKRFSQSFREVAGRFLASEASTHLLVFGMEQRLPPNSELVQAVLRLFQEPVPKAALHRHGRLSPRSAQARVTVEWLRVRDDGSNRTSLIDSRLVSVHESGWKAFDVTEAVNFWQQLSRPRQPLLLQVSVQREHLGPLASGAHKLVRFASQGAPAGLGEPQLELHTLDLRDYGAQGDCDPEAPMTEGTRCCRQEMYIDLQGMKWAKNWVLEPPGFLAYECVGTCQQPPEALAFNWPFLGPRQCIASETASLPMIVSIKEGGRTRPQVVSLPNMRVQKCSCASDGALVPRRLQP
Sequence of Fibroblast growth factor 10 (Homo sapiens) (O15520 whole entry, looked up): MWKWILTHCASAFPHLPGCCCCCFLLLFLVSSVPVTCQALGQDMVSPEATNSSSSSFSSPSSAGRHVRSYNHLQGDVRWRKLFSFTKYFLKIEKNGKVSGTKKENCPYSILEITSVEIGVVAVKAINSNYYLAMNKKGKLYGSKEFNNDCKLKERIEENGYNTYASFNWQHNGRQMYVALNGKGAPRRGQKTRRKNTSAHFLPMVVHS

| SMILES | composite z-score [1] | composite z-score [2] | composite z-score [3] | z-score [4] | composite z-score [5] | composite z-score [6] | composite z-score [7] | composite z-score [8] | composite z-score [9] | composite z-score [10] | composite z-score [11] | z-score [12] | composite z-score [13] | composite z-score [14] | composite z-score [15] | composite z-score [16] | composite z-score [17] | composite z-score [18] | composite z-score [19] | composite z-score [20] |
| --- | --- | --- | --- | --- | --- | --- | --- | --- | --- | --- | --- | --- | --- | --- | --- | --- | --- | --- | --- | --- |
| COc1ccc(CN(C2=CC[C@@]3(C(N)=O)C(=O)C(Cl)=C(Cl)C(=O)[C@@]3(C#N)C2)S(=O)(=O)c2ccc(Br)cc2)cc1 | -0.201 | 0.661 | 0.84 | -2.69 (inactive) | 0.0024 | -0.139 | -0.733 | -0.0224 | -1.28 | 1.03 | 0.731 | -1.56 | -0.885 | 1.1 | 0.391 | -0.11 | -0.0769 | 0.784 | 1.02 | -0.181 |
| CCOC(=O)C[C@H]1[C@H](OC(=O)c2cc3ccccc3oc2=O)[C@@H](NC(=O)c2ccc(-c3ccccc3)cc2)c2cc(OCCCO)ccc2N1C(=O)c1ccc2ccccc2n1 | 0.853 | -0.183 | -0.386 | -0.338 (inactive) | 0.93 | 1.01 | 0.622 | 1.06 | 0.45 | 0.379 | 1.38 | -0.989 | 0.48 | 0.0371 | -0.455 | -0.104 | -0.195 | -0.253 | 0.624 | 0.422 |
| CN1C(=O)C2C=CC(C(O)c3ccccn3)N(N(c3ccccc3)c3ccccc3)C2C1=O (stereo not given) | 1.44 | -0.16 | 0.711 | 0.527 (inactive) | 0.62 | 0.19 | 0.22 | 0.273 | -0.0644 | 0.79 | -0.686 | -0.276 | -0.0321 | 0.0023 | -0.0692 | -0.0735 | 0.0684 | 0.427 | 1.07 | 0.451 |
| COCCOC(=O)N1C(=O)[C@@]2(c3cc(C#CC4=CCCCC4)ccc31)[C@H](c1ccccc1OCCO)N1[C@H](c3ccccc3)[C@H](c3ccccc3)OC(=O)[C@H]1[C@@H]2C(=O)Nc1nc2ccccc2s1 | 1.09 | -0.148 | -0.226 | -1.62 (inactive) | 1.08 | 0.69 | 0.416 | 0.981 | 0.506 | 0.936 | 1.33 | -2.23 | 0.526 | 1.36 | 0.13 | -0.0236 | 0.0253 | 0.904 | 0.666 | 1.48 |
| CCOC(=O)C[C@H]1[C@H](OC(=O)c2ccccc2-c2ccccc2)[C@@H](NC(=O)c2ccc(-c3ccccc3)cc2)c2cc(OCCCO)ccc2N1C(=O)c1ccc2ccccc2n1 | 0.533 | -0.293 | -0.0904 | 0.224 (inactive) | 0.948 | 0.749 | 0.247 | 0.749 | 0.204 | 0.392 | 0.521 | -1.24 | 0.465 | 0.105 | -0.09 | -0.0445 | -0.0035 | 0.233 | -0.0823 | 1.86 |

Source: PubChem BioAssay
